This is an account of results in PubChem BioAssay (Tox21).

Results filed as inconclusive are left out. The source made the active and inactive calls. Unless noted, calls come from the whole dose curve.

Sequence of Retinoic acid receptor RXR-alpha (Homo sapiens) (P19793 whole entry, looked up): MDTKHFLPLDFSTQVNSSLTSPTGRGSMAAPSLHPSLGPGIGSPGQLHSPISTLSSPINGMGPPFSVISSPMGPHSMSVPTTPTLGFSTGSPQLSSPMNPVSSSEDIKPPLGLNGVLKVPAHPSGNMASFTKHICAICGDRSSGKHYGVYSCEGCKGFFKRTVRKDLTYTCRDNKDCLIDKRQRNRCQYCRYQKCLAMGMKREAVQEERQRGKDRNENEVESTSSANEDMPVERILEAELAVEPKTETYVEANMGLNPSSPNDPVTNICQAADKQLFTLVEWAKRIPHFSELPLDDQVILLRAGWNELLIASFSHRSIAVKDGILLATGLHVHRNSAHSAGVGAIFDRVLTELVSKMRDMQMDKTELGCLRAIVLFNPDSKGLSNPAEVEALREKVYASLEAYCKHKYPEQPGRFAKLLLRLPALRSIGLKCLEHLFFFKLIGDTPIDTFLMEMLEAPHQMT

In one assay the target is Nuclear receptor ROR-gamma (Homo sapiens) (UniProt P51449). Description: qHTS assay to identify small molecule antagonists of the retinoid-related orphan receptor gamma (ROR-gamma) signaling pathway (AID 1159521; active = well fitted inhibition curve with a large enough effect in the repeat runs; note: nearly all actives have a fitted effect of over 50% in size; note: potency is the fitted concentration of half-maximal effect;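 for activity change, negative = inhibition: CHO cells with doxycycline inducible ROR-gamma driving an RORE luciferase reporter; top concentration of the series differs between compounds; % is set by controls: 0 for no effect and ±100 for the full control effect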). The settings on record: Tet-on RORgamma CHO cells, RORE-luciferase, 16 h; series mostly up to 92.4 µM; activity change, negative = inhibition: at the top concentration. The procedure, abridged:
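Decreased RORE-driven luciferase luminescence indicates antagonism. Tet-on RORγ CHO cells received compound, then 1 uM final doxycycline 2 h later; signal read after 16 h incubation.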
In the case of `CN(Cc1cc(Br)cc(Br)c1N)C1CCCCC1`, the “activity change, negative = inhibition” value is -10.3% [at 42.5 µM] (inactive).

As to `CCN1CCN(c2cc(-c3ccc(F)cc3)c3c(n2)CCCCCC3)CC1`, the activity change, negative = inhibition was -6.23% [at 19 µM] (inactive).

For the compound `CCCN(CCc1cccs1)[C@H]1CCc2c(O)cccc2C1`, the “activity change, negative = inhibition” value is -2.08% [at 42.5 µM] (inactive).

Take `CC(=O)Oc1ccc(C2(c3ccc(OC(C)=O)cc3)C(=O)Nc3ccccc32)cc1`: the “activity change, negative = inhibition” value is 32.1% [at 42.5 µM] (inactive).

`CCCCCCCC/C=C\CCCCCCCC(=O)NCc1ccc(O)c(OC)c1`: the “activity change, negative = inhibition” value is 4.83% [at 42.5 µM] (inactive).

`C/C=C/C=N/NC(=O)c1ccncc1`: the “activity change, negative = inhibition” value was -13.9% [at 42.5 µM] (inactive).

Take `CN(C)c1ccc(N=Nc2ccccc2C(=O)O)cc1`: the Potency was 12.2 µM (active).

`O=C1Nc2ccc(Cl)cc2[C@@](C#CC2CC2)(C(F)(F)F)O1`: the “activity change, negative = inhibition” value was -10.4% [at 42.5 µM] (inactive).

In the case of `CCCCCCCC/C=C/CCCOC(C)=O`, the “activity change, negative = inhibition” value was 2.59% (inactive).

`CCN(CC)CCSC(=O)C(c1ccccc1)c1ccccc1`: the “activity change, negative = inhibition” value is -4.57% [at 42.5 µM] (inactive).

On to `O=C(O)Cc1ccc(OCCNC[C@H](O)c2ccccc2)cc1`, for which the “activity change, negative = inhibition” value is -20.3% [at 42.5 µM] (inactive).

Take `CC1(C)C(=O)N(Br)C(=O)N1Br`: the “activity change, negative = inhibition” value is 5.63% (inactive).

`CCC(C)(C)c1cc(O)c(C(C)(C)CC)cc1O`: the Potency was 24.3 µM (active).

As to `c1cc(OCC2CO2)cc(OCC2CO2)c1` (stereo not drawn), the Potency is 48.2 µM (active).

As for `COc1cccc(CCc2ccccc2OCC(CN(C)C)OC(=O)CCC(=O)O)c1` (stereo not drawn), the Potency is 7.5 µM (active).

For the compound `CCCCNc1c(C(=O)OCC)c(C)nc2c1cnn2CC`, the “activity change, negative = inhibition” value is 32.7% [at 42.5 µM] (inactive).

Regarding `CC1CCCCN1CCCOC(=O)c1ccc(OC2CCCCC2)cc1` (stereo not drawn), the Potency was 11.9 µM (active).

Consider `NC1(c2ccc(-c3nc4ccn5c(=O)[nH]nc5c4cc3-c3ccccc3)cc2)CCC1`, for which the Potency was 0.596 µM (active).

Turning to `O=C(O)CCCCCCC(=O)O`, the “activity change, negative = inhibition” value was 39.9% (inactive).

For the compound `O=C(c1ccccc1)c1cc(Cl)ccc1O`, the “activity change, negative = inhibition” value is 13.5% (inactive).

Take `COC(=O)CC(C)CCC=C(C)C` (stereo not drawn): the “activity change, negative = inhibition” value is -0.7% (inactive).

`c1cc2c3c(c1)ccc1cccc(c13)C2`: the “activity change, negative = inhibition” value is 20.9% (inactive).

On to `O=C1NCCN1CCN1CCC(c2cn(-c3ccc(F)cc3)c3ccc(Cl)cc23)CC1`, for which the Potency was 26.6 µM (active).

Take `CC(=O)Oc1ccc(C2(c3ccc(OC(C)=O)cc3)Oc3ccccc3NC2=O)cc1`: the Potency was 26.6 µM (active).

In the case of `CCCCCCCCCCCC(=O)N(CC)CC`, the “activity change, negative = inhibition” value is 0.156% (inactive).

For the compound `CNC(=S)NN`, the Potency was 27.3 µM (active).

On to `Cc1ccc(CCn2c3c(c4cc(Cl)ccc42)CN(C)CC3)cn1`, for which the “activity change, negative = inhibition” value is 4.3% [at 42.5 µM] (inactive).

Turning to `N[C@@H](CSSC[C@H](N)C(=O)O)C(=O)O`, the activity change, negative = inhibition was -16.9% [at 0.35 µM] (inactive).

In the case of `C=CC(C)(CCC=C(C)C)OC(=O)/C=C/c1ccccc1` (stereo not drawn), the “activity change, negative = inhibition” value is -0.915% (inactive).

System in a further assay: not listed separately
Description: qHTS assay to identify small molecule agonists of the AP-1 signaling pathway - cell viability counter screen (AID 1159525). Note: nearly all actives have a fitted effect of over 55% in size. The settings on record: ME-180 AP-1-bla cells viability, ATP luminescence, 5 h; series mostly up to 76.8 µM; viability change, negative = cytotoxic: at the top concentration. The procedure, abridged: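 Luminescent ATP readout (Cell Titer Glo, 30 min RT), normalised to DMSO and tetra n-octyl ammonium bromide controls. Cells were ME-180 AP-1-bla in 0.5% dialyzed FBS Opti-MEM, with a 5 h, 37 °C compound exposure.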
Turning to `CCN1CCN(c2cc(-c3ccc(F)cc3)c3c(n2)CCCCCC3)CC1`, the viability change, negative = cytotoxic is 3.9% [at 15.8 µM] (inactive).

Take `CC(C)(C)C1=CC(=O)C=C(C(C)(C)C)C1=O`: the “viability change, negative = cytotoxic” value is -1.42% (inactive).

Consider `CCCCCCCC/C=C\CCCCCCCC(=O)NCc1ccc(O)c(OC)c1`, for which the “viability change, negative = cytotoxic” value is -3.08% [at 35.3 µM] (inactive).

Consider `CCCCCCCC/C=C/CCCOC(C)=O`, for which the “viability change, negative = cytotoxic” value was 0.623% (inactive).

For `O=S(=O)(O)CCCN1CCOCC1`, the “viability change, negative = cytotoxic” value is 1.91% (inactive).

`CCN(CC)CCSC(=O)C(c1ccccc1)c1ccccc1`: the “viability change, negative = cytotoxic” value was 3.14% [at 35.3 µM] (inactive).

As for `O=C(O)Cc1ccc(OCCNC[C@H](O)c2ccccc2)cc1`, the “viability change, negative = cytotoxic” value is -2.61% [at 35.3 µM] (inactive).

For the compound `CC1(C)C(=O)N(Br)C(=O)N1Br`, the “viability change, negative = cytotoxic” value was -1.23% (inactive).

For `CCC(C)(C)c1cc(O)c(C(C)(C)CC)cc1O`, the “viability change, negative = cytotoxic” value was -3.97% (inactive).

For `c1cc(OCC2CO2)cc(OCC2CO2)c1` (stereo not drawn), the “viability change, negative = cytotoxic” value is 1.4% (inactive).

In the case of `COc1cccc(CCc2ccccc2OCC(CN(C)C)OC(=O)CCC(=O)O)c1` (stereo not drawn), the “viability change, negative = cytotoxic” value was -7.75% [at 35.3 µM] (inactive).

Consider `CCCCNc1c(C(=O)OCC)c(C)nc2c1cnn2CC`, for which the “viability change, negative = cytotoxic” value is -8.17% [at 35.3 µM] (inactive).

In the case of `Cc1cn[nH]c1`, the “viability change, negative = cytotoxic” value was -7.62% [at 35.3 µM] (inactive).

Turning to `CC1CCCCN1CCCOC(=O)c1ccc(OC2CCCCC2)cc1` (stereo not drawn), the “viability change, negative = cytotoxic” value is -11.6% [at 35.3 µM] (inactive).

For the compound `CCNc1nc(NC(C)CC)nc(OC)n1` (stereo not drawn), the “viability change, negative = cytotoxic” value is -0.0458% (inactive).

Consider `NCCCC(O)(P(=O)(O)O)P(=O)(O)O`, for which the “viability change, negative = cytotoxic” value is 4.72% [at 35.3 µM] (inactive).

`COC(=O)CC(C)CCC=C(C)C` (stereo not drawn): the “viability change, negative = cytotoxic” value is -1.55% (inactive).

For the compound `c1cc2c3c(c1)ccc1cccc(c13)C2`, the “viability change, negative = cytotoxic” value is -9.29% (inactive).

In the case of `CCCCCCCCCCCC(=O)N(CC)CC`, the “viability change, negative = cytotoxic” value is -1.33% (inactive).

Take `CNC(=S)NN`: the “viability change, negative = cytotoxic” value is 18.5% (inactive).

For `ClC/C=C\CCl`, the “viability change, negative = cytotoxic” value is -19.7% (inactive).

In the case of `C=CC(C)(CCC=C(C)C)OC(=O)/C=C/c1ccccc1` (stereo not drawn), the “viability change, negative = cytotoxic” value is -26.5% (inactive).

System in a further assay: not listed separately
The assay can be described thus: qHTS assay to identify small molecule agonists of the AP-1 signaling pathway (AID 1159526). Note: % is set by controls: 0 for no effect and ±100 for the full control effect. The settings on record: ME-180 (cervical carcinoma) AP-1-bla reporter, beta-lactamase FRET ratio, 5 h; series mostly up to 76.8 µM; activation: at the top concentration.
Regarding `CCN1CCN(c2cc(-c3ccc(F)cc3)c3c(n2)CCCCCC3)CC1`, the activation was 6.74% [at 15.8 µM] (inactive).

Turning to `CC(C)(C)C1=CC(=O)C=C(C(C)(C)C)C1=O`, the “activation” value was -6.87% (inactive).

As to `CCCCCCCC/C=C/CCCOC(C)=O`, the “activation” value is 3.64% (inactive).

In the case of `O=S(=O)(O)CCCN1CCOCC1`, the “activation” value is 0.0515% (inactive).

In the case of `CC1(C)C(=O)N(Br)C(=O)N1Br`, the “activation” value is -15.2% (inactive).

Consider `CCC(C)(C)c1cc(O)c(C(C)(C)CC)cc1O`, for which the “activation” value is 8.2% (inactive).

Take `COc1cccc(CCc2ccccc2OCC(CN(C)C)OC(=O)CCC(=O)O)c1` (stereo not drawn): the “activation” value was 5.2% [at 35.3 µM] (inactive).

As to `CCCCNc1c(C(=O)OCC)c(C)nc2c1cnn2CC`, the “activation” value was 8.24% [at 35.3 µM] (inactive).

Turning to `Cc1cn[nH]c1`, the “activation” value was -1.34% [at 35.3 µM] (inactive).

For `CCNc1nc(NC(C)CC)nc(OC)n1` (stereo not drawn), the “activation” value is -2.87% (inactive).

Turning to `O=C(O)CCCCCCC(=O)O`, the “activation” value is 1.71% (inactive).

Consider `NCCCC(O)(P(=O)(O)O)P(=O)(O)O`, for which the “activation” value is -3.37% [at 35.3 µM] (inactive).

For the compound `CC(=O)Oc1ccc(C2(c3ccc(OC(C)=O)cc3)Oc3ccccc3NC2=O)cc1`, the “activation” value is 4.62% [at 35.3 µM] (inactive).

For `Cc1ccc(CCn2c3c(c4cc(Cl)ccc42)CN(C)CC3)cn1`, the “activation” value is 12.8% [at 35.3 µM] (inactive).

As to `ClC/C=C\CCl`, the “activation” value was 0.134% (inactive).

The next assay concerns the target Retinoic acid receptor RXR-alpha (Homo sapiens) (UniProt P19793). Description: qHTS assay to identify small molecule agonists of the RXR signaling pathway (AID 1159527). Note: % is set by controls: 0 for no effect and ±100 for the full control effect; nearly all actives have a fitted effect of over 35% in size. To be noted: HEK293T RXRa-UAS-bla, beta-lactamase ratio, 16 h; series mostly up to 76.8 µM; activation: at the top concentration. Put shortly:
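16 hr incubation of compound-treated RXR-alpha-UAS-bla HEK 293T cells (2% charcoal-stripped FBS, 37 C) preceded a 2 hr room-temperature LiveBLAzer FRET substrate step and blue/green fluorescence measurement.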
Take `CCCN(CCc1cccs1)[C@H]1CCc2c(O)cccc2C1`: the “activation” value was -9.87% [at 35.3 µM] (inactive).

Take `CC(=O)Oc1ccc(C2(c3ccc(OC(C)=O)cc3)C(=O)Nc3ccccc32)cc1`: the “activation” value was -3.87% [at 35.3 µM] (inactive).

`CC(C)(C)C1=CC(=O)C=C(C(C)(C)C)C1=O`: the “activation” value is -0.441% (inactive).

Consider `CCCCCCCC/C=C\CCCCCCCC(=O)NCc1ccc(O)c(OC)c1`, for which the “activation” value was -23% [at 35.3 µM] (inactive).

Regarding `O=S(=O)(O)CCCN1CCOCC1`, the “activation” value is 5.12% (inactive).

In the case of `CCC(C)(C)c1cc(O)c(C(C)(C)CC)cc1O`, the “activation” value is -18.3% (inactive).

For the compound `Cc1cn[nH]c1`, the “activation” value is 0.258% [at 35.3 µM] (inactive).

On to `CCNc1nc(NC(C)CC)nc(OC)n1` (stereo not drawn), for which the “activation” value is -17.1% (inactive).

As to `O=C(O)CCCCCCC(=O)O`, the “activation” value is -1.82% (inactive).

For `NCCCC(O)(P(=O)(O)O)P(=O)(O)O`, the “activation” value is 1.14% [at 35.3 µM] (inactive).

As for `O=C(c1ccccc1)c1cc(Cl)ccc1O`, the “activation” value was -17.3% (inactive).

`ClC/C=C\CCl`: the “activation” value was 7.18% (inactive).
